Only some compounds are listed: those with a hit (about 3.5% of all), similar ones and a draw of the others.
FBW7 act – human FBW7 E3 ligase activation, primary screen; Q969H0; AlphaScreen FBW7–phospho-cyclin E peptide binding, activator screen; normalized activity (activation), % at 26.1 µM; 0.13% of 650,000 active; in the data active means normalized activity above about 1.9%;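 further: purified mutant Fbw7 with reduced substrate affinity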
GPR151 ag – human GPR151 activation; Q8TDV0; PathHunter beta-arrestin GPR151 cells, luminescence; activation, % at 11.2 µM; 1% of 650,000 active; AID 1508602; in the data active means activation above about 4.9%;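 further: 0% = median of compound wells and 100% = cells with positive control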
Target sequence (Q8TDV0 whole entry, looked up): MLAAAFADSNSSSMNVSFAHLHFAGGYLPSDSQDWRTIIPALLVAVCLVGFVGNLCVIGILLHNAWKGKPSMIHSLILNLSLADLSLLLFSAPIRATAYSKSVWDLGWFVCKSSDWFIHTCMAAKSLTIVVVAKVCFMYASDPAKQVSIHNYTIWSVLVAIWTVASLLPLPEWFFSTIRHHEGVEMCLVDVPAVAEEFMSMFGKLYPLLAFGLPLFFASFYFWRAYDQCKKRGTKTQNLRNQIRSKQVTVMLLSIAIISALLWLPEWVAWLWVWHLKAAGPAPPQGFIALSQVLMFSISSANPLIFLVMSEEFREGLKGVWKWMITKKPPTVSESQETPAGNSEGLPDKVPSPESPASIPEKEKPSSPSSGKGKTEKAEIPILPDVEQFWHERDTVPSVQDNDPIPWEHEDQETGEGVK
TEAD-YAP block – TEAD-YAP interaction inhibition; HEK-TIYL cells, TEAD-Gal4/YAP UAS-luciferase luminescence; inhibition, % at 9.12 µM; 1.4% of 640,000 active; AID 1259422; in the data active means inhibition above about 32%;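 further: 0% = median of test compound wells and 100% = reference inhibitor wells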
MITF primary – blocks human microphthalmia-associated transcription factor. O75030. AlphaScreen MITF homodimerization, bead proximity signal. inhibition, % at 2.6 µM. 0.91% of 650,000 active; in the data active means inhibition above about 50%;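 further: 0% = vehicle wells with protein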
MITF inh conf – confirmation of human MITF inhibitors; AlphaScreen MITF homodimerization, biotin/His-MITF beads; 16% of 4,700 active; AID 1259372; shares compounds with MITF primary; inhibition, % at 2.6 µM;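 active means inhibition above a cutoff derived from the DMSO control wells, cut at about 28% in these data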;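 further: 0% = MITF dimer wells with DMSO only; inhibitors lower the bead chemiluminescence by keeping MITF from dimerizing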
AlphaScreen DR – AlphaScreen optical interference, dose response counter-screen | AlphaScreen optical interference counterscreen, cell-free | IC50, µM | 6% of 480 active | AID 1259373 | shares compounds with MITF primary; call rule not given here
AS interf ctr – optically interferes with AlphaScreen signal; shares compounds with MITF primary; LysRS AlphaScreen counterscreen, signal interference, triplicate; inhibition, % at 2.6 µM; 7.6% of 4,700 active; AID 1259376;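 active means inhibition above a cutoff derived from the DMSO control wells, cut at about 30% in these data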
Numbers without * were called inactive; · = no result given.

SMILES	FBW7 act	GPR151 ag	TEAD-YAP block	MITF primary	MITF inh conf	AS interf ctr	others
CC(C)(C)c1ccc(S(=O)(=O)N2CCc3nc4ccccc4c(C(=O)O)c3C2)cc1	-0.1	-0.4	-4.9	50.6*	-7.1	-1.7
CCC(C)c1ccccc1OCCNC(C)C (stereo not given)	-0.4	0.5	10.4	85.4*	-10.4	-1.4
CCOc1cccc(-c2cn3c(NC(=O)c4ccco4)cnc3cn2)c1	0.0	0.4	7.2	1.4	·	·
CC(C)[C@@H]1NC(=O)[C@H]2CN(C(=O)NCc3ccccc3)CCN2C1=O	0.2	-0.9	11.2	80.5*	70.1*	-7.5	AlphaScreen DR=>6.48
COc1cccc2cc(-c3csc(Nc4cccc(F)c4)n3)c(=O)oc12	0.2	-0.7	-6.2	54.9*	13.1	18.7
CCOC(=O)c1cnc2c(C)cccc2c1Nc1ccc(N(CC)CC)cc1	0.0	-1.2	-3.2	7.4	·	·
Ic1ccc(-c2cn3c(n2)sc2ccccc23)cc1	1.1	0.7	-37.7	14.3	·	·
CC(=O)Nc1ccc(OS(=O)(=O)c2ccccc2[N+](=O)[O-])cc1	-0.2	-0.5	-22.7	55.9*	-7.8	-1.8
COc1cc(CN2CCN(CCOCCO)CC2)c([N+](=O)[O-])cc1OC	-0.1	-0.9	1.1	-27.9	·	·
COc1cc(C(=O)N2CCN(Cc3ccccc3[N+](=O)[O-])CC2)cc(OC)c1OC	0.2	2.1	1.7	67.1*	-16.6	-4.3
Cc1ccc(-n2cc3c(c(C#N)c2=N)CC(C)(C)CC3=O)cc1C	0.2	3.7	-9.0	13.7	·	·
C[C@@H](O)[C@@H]1NC(=O)[C@H]2CN(C(=O)NCc3ccccc3)CCN2C1=O	-0.3	-1.0	-3.0	75.3*	72.1*	-14.9	AlphaScreen DR=>6.48
CCOC(=O)C1=C(C)NC2=C(C(=O)CC(c3ccc(OC)cc3)C2)C1c1cccc(F)c1 (stereo not given)	0.2	-0.1	11.8	-14.5	·	·
O=C(COc1ccc(-n2cnnn2)cc1)NCC(F)(F)F	-0.2	-1.4	-13.0	-1.1	·	·
O=C(O)c1cccc(-c2cc(C(=O)O)ncc2C(=O)O)c1	-1.2	2.0	-1.1	57.2*	15.6	37.8*
CC(C)CC(=O)N1CCN(Cc2cccc(C(F)(F)F)c2)CC1	0.1	0.3	19.2	55.7*	-10.8	-7.6
Cc1ccc([N+](=O)[O-])c(OCCN2CCN(Cc3ccccc3)CC2)c1	-0.1	-0.1	8.3	63.0*	12.6	8.3
CC(=O)Nc1ccc(Nc2nc(Nc3ccncn3)nc3c2ncn3C(C)C)cc1	0.5	-0.5	-9.2	4.0	·	·
Cc1ccn2c(NCC3CCCO3)c(-c3ccc(O)cc3O)nc2c1 (stereo not given)	-0.2	-0.8	-2.9	89.0*	83.9*	5.6	AlphaScreen DR=>6.48
O=C(CN1CCN(c2ccccc2F)CC1)N1CCCc2ccccc21	-0.1	2.1	7.1	52.5*	9.4	21.8
CCN(Cc1ccccc1)C(=O)C1CCN(Cc2cccc(OC)c2)CC1	-0.1	-1.6	-4.4	52.1*	11.9	8.3
C(=N\Nc1nnnn1-c1cccc2ccccc12)/c1ccc(OCc2ccccn2)cc1	0.1	-0.2	14.5	68.9*	-2.1	8.9
CCN1CCN(C(=O)C(C)n2c(C)c3cnn(-c4ccccc4)c(=O)c3c2C)CC1 (stereo not given)	0.1	-0.9	2.9	-3.1	·	·
CC(C)CC(c1nnnn1CC1CCCO1)N1CCN(c2cccc(Cl)c2)CC1 (stereo not given)	0.2	0.3	1.9	84.3*	2.5	8.8
COc1ccc(CN2CCN(Cc3ccccc3C(F)(F)F)CC2)c(OC)c1OC	-0.1	-0.6	2.7	58.7*	5.4	15.6
SMILES	FBW7 act	GPR151 ag	TEAD-YAP block	MITF primary	MITF inh conf	AS interf ctr	others
CCOC(=O)CCCCC(=O)c1c(C)n(C(=O)c2ccco2)c(=O)n1C(=O)c1ccco1	-0.5	-0.4	-1.2	99.1*	101.7*	80.3*
O=C1Nc2c(C(=O)O)cccc2C1=O	-0.1	-2.8	2.1	71.0*	68.0*	9.9	AlphaScreen DR=>7.92
Cc1cccc(C(=O)Nc2c(C(=O)N3CCCCC3)cnn2-c2ccccc2)c1	0.1	1.8	13.3	6.2	·	·
Cc1ccc(S(=O)(=O)Nc2cccc(NS(=O)(=O)c3ccc(C)cc3)n2)cc1	-0.1	-0.3	1.8	0.0	·	·
CCC(=O)c1ccc2c(c1)OCCO2	0.4	-0.6	4.5	-4.0	·	·
C=CCNCCOCCOc1cccc(Br)c1	-0.1	-0.8	-0.1	60.5*	2.2	4.3
COc1ccc(CCNCCN2CCOCC2)cc1	-0.4	-0.8	-6.3	84.0*	8.2	5.9
Cn1c(-c2ccc(F)cc2)cnc1NCc1ccccc1	0.5	-1.5	1.3	59.4*	-9.4	-3.0
CC(=O)OC1C2CC(C1Br)C(C(F)(F)F)(C(F)(F)F)N2 (stereo not given)	-0.1	-0.2	-3.7	55.2*	-4.1	-2.0
CCOc1cc(C(=O)O/N=C(\N)Cc2ccc([N+](=O)[O-])cc2)cc(OCC)c1OCC	0.4	-0.5	16.4	3.5	·	·
COC(=O)CCN1CCN(S(=O)(=O)c2ccc(OC)cc2)CC1	0.0	0.1	4.8	59.5*	-9.4	-3.8
N/C(CC(=O)NC1CCCCC1)=N\OCC(=O)N1CCCc2ccccc21	-0.1	0.5	1.8	-2.8	·	·
COc1ccc(/C=C2/SC(=S)N(NS(=O)(=O)c3ccccc3)C2=O)cc1	0.0	1.5	-2.2	-6.6	·	·
COc1ccc(S(=O)(=O)N2CCC(N3CCC(C)CC3)CC2)cc1	0.0	-0.7	1.5	54.6*	34.3*	0.3	AlphaScreen DR=>6.48
Cc1ccc2[nH]c(SCc3ccc(Cl)cc3Cl)nc2c1C	0.0	1.3	-8.2	9.3	·	·
N#CC1=C(N)n2c(s/c(=C\c3cccc(F)c3)c2=O)=C(C#N)C1c1cccc(F)c1 (stereo not given)	0.1	-0.9	9.9	-2.3	·	·
COc1cc(C(=O)N2CCN(Cc3cccc4ccccc34)CC2)cc(OC)c1OC	-0.4	-1.6	7.1	57.1*	4.5	7.8
CS(=O)(=O)c1ccccc1C(=O)Nc1nc(-c2ccccn2)cs1	-1.8	0.8	18.8	57.0*	37.5*	100.3*
COc1ccc(C)cc1S(=O)(=O)n1c(C)nc2ccccc21	0.0	-0.9	-14.1	-1.4	·	·
CCc1ccc(/C=C2/NC(=O)N(Cc3ccc(F)cc3)C2=O)cc1	0.0	1.1	7.7	6.2	·	·
NC(=S)NN(CC(=O)O)CC(=O)O	0.0	-0.2	4.2	13.3	·	·
CN(C)c1ccc2nc3c(nc2c1)C(=O)c1ccccc1C3=O	-0.1	-2.0	-20.4	-8.4	·	·
COc1cccc(/C=N/Nc2cccc(C(=O)O)c2)c1O	0.4	-0.2	-19.9	5.5	·	·
CC(=O)C1=C(C)NC(SCC(=O)c2ccccc2)=C(C#N)C1c1ccco1 (stereo not given)	0.9	-0.7	-18.6	14.0	·	·
CC(NCCN1CCOCC1)C(=O)Nc1ccccc1 (stereo not given)	0.3	-0.7	-13.8	97.9*	16.2	16.9
Cc1ccc(-n2nc3c(c2NC(=O)c2ccc(Cl)c([N+](=O)[O-])c2)CS(=O)C3)c(C)c1 (stereo not given)	-0.1	-0.2	14.2	2.1	·	·
